Assay results from PubChem BioAssay (EPA / NIEHS).
Inconclusive results are not listed. Activity calls are given as the source filed them. Rule for the calls, unless noted: active = hit-call score of the fitted dose curve at least 0.9, where 1 is the maximum; inactive = score below 0.9.

Experiments:
[1] = ATG_M_06_TRANS: Attagene TRANS-FACTORIAL HepG2 Assay for M06 Transcription Factor (Internal Marker) (AID 2282983; active = hit-call score of the fitted dose curve at least 0.9, where 1 is the maximum;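 note: reporter transcript level by RT-PCR then capillary electrophoresis fluorescence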); settings: HepG2 Attagene TRANS M06 internal marker reporter
Method in brief: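 Transfect HepG2 with MRTUs → dose compounds 24 h → isolate RNA, oligo(dT) RT → PCR with reporter primers → 6-FAM primer extension → HpaI digest → CE fragment analysis. Positive direction vs DMSO.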

[2] = ATG_M_32_TRANS: Attagene TRANS-FACTORIAL HepG2 Assay for M32 Transcription Factor (Internal Marker) (AID 2282984; active = hit-call score of the fitted dose curve at least 0.9, where 1 is the maximum;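 note: transcript level of a background control reporter unit measured by RT-PCR and capillary electrophoresis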); settings: HepG2 Attagene TRANS M32 internal marker reporter
Method in brief: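 HepG2 cells transiently transfected with GAL4-UAS reporter units, dosed for 24 hours. Reporter mRNA quantified by RT-PCR, 6-FAM labelling, HpaI digestion and capillary electrophoresis; internal-marker signal fitted upward relative to DMSO.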

[3] = target: Nuclear respiratory factor 1 (Homo sapiens) (UniProt Q16656); test: ATG_NRF1_CIS: Attagene CIS-FACTORIAL HepG2 Assay for human Nuclear Respiratory Factor 1 (NRF1) Orphan Gene (AID 2282987); settings: HepG2 NRF1 cis-element reporter, Attagene multiplex; actives raise or lower the signal
Chain of Nuclear respiratory factor 1 (Homo sapiens) (Q16656 whole entry, looked up): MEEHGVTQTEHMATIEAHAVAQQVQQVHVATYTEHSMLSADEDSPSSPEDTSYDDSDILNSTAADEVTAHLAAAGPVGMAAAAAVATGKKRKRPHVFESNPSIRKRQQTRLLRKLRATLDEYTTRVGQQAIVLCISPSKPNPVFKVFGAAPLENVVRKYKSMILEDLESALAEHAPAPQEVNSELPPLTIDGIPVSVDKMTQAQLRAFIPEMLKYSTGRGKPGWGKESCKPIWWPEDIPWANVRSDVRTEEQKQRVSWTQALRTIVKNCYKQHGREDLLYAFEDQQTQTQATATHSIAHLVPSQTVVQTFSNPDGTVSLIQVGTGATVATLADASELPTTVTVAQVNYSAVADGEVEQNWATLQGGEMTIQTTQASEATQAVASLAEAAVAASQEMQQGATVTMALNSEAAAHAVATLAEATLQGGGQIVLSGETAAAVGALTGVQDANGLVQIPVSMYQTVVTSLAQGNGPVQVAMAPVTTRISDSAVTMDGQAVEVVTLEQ
Method in brief: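 HepG2 cells transiently transfected with multiple cis-regulated reporter units, exposed 24 h. Reporter mRNAs measured by RT-PCR, fluorescent labelling, HpaI digestion and capillary electrophoresis; bidirectional fitting against DMSO.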

[4] = ATG_NFI_CIS: Attagene CIS-FACTORIAL HepG2 Assay for human Nuclear Factor I (NFI) (AID 2282989); settings: HepG2 cis-regulatory reporter, NFI response element transcription; actives raise or lower the signal
Method in brief: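 Endogenous TF activity in HepG2 cells transiently transfected with cis-element-driven multiplexed reporter units, read 24 h after dosing. Reporter mRNA quantified by RT-PCR, 6-FAM labelling, HpaI digestion and capillary electrophoresis; bidirectional fit versus DMSO.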

[5] = target: Myc proto-oncogene protein (Homo sapiens) (UniProt P01106); test: ATG_Myc_CIS: Attagene CIS-FACTORIAL HepG2 Assay for human Myelocytomatosis (Myc) Proto-Oncogene Transcription Factor (AID 2282990); settings: HepG2, Attagene cis-reporter transcription factor activity; actives raise or lower the signal
Chain of Myc proto-oncogene protein (Homo sapiens) (P01106 whole entry, looked up, the tested form may be a part): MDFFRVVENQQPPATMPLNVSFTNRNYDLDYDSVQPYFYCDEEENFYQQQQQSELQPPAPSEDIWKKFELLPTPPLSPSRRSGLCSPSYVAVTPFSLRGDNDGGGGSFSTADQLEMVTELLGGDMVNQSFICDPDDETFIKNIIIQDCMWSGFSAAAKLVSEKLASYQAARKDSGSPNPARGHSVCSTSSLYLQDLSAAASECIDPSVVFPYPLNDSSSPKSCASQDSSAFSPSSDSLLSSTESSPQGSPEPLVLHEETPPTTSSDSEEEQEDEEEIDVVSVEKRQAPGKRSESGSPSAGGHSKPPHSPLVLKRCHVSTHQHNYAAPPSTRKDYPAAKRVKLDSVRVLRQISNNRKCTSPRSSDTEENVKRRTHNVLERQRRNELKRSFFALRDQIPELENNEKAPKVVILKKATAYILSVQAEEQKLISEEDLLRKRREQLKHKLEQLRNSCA
Method in brief: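 Fluorescence intensity of reporter-specific cDNA fragments, separated by capillary electrophoresis, gives the signal. Transfected HepG2 cells carrying cis-promoter reporter constructs are incubated with compound for 24 h; DMSO serves as baseline.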

[6] = ATG_NF_kB_CIS: Attagene CIS-FACTORIAL HepG2 Assay for human Nuclear Factor Kappa B (NF-kB) (AID 2282991); settings: HepG2 Attagene cis-factorial NF-kB reporter mRNA; actives raise or lower the signal
Method in brief: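 HepG2 cells transfected with cis-promoter-driven reporter units, so endogenous transcription factor activity is measured. Reporter mRNA quantified 24 h after dosing by RT-PCR and capillary electrophoresis, with bidirectional fitting against DMSO.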

[7] = ATG_NRF2_ARE_CIS: Attagene CIS-FACTORIAL HepG2 Assay for human Nuclear Factor Erythroid 2 Related Factor 2 (NFR2) response to Antioxidant Response Elements (ARE) (AID 2282992); settings: HepG2 Attagene ARE/NRF2 reporter, transcription factor activity; actives raise or lower the signal;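 for AC50: reporter mRNA level measured by RT-PCR and capillary electrophoresis fluorescence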
Method in brief: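 Cis-factorial assay: transfected HepG2 reporter library, 24 h dosing, mRNA readout via RT-PCR/CE; DMSO-referenced bidirectional analysis.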

[8] = ATG_Oct_MLP_CIS: Attagene CIS-FACTORIAL HepG2 Assay for human Octamer-Binding Transcription Factor (Oct) (AID 2282993); settings: HepG2 Attagene cis-factorial Oct reporter, mRNA; actives raise or lower the signal
Method in brief: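 HepG2 cells transiently transfected with cis-element-driven reporter transcription units (endogenous TF activity); 24 h compound exposure. Reporter mRNA quantified by RT-PCR, 6-FAM labelling, HpaI digestion and capillary electrophoresis; bidirectional fit versus DMSO baseline.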

[9] = target: Cellular tumor antigen p53 (Homo sapiens) (UniProt P04637); test: ATG_p53_CIS: Attagene CIS-FACTORIAL HepG2 Assay for human p53 Transcription Factor (AID 2282994); settings: HepG2 p53 cis-element reporter, Attagene mRNA; actives raise or lower the signal
Chain of Cellular tumor antigen p53 (Homo sapiens) (P04637 whole entry, looked up): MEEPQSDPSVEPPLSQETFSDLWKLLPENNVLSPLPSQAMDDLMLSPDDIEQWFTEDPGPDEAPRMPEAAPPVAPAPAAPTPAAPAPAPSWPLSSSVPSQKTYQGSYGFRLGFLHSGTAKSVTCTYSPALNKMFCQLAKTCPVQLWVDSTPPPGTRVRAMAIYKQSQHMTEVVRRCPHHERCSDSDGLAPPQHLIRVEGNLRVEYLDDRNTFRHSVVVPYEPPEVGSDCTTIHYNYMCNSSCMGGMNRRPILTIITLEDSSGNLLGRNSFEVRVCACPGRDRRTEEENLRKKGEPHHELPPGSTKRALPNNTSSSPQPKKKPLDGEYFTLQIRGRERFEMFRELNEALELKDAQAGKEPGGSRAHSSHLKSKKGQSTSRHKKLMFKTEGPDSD
Method in brief: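 Using HepG2 hepatoma cells carrying cis-acting multiplexed reporters, mRNA induction is detected after a 24 h exposure. Gain- and loss-of-signal responses are fitted relative to DMSO-treated cells.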

[10] = BSK_3C_TissueFactor: BioMAP Diversity Plus: 3C Assay for Tissue Factor Biomarker Activity (AID 2282997); settings: BioMAP 3C HUVEC, tissue factor biomarker readout; actives raise or lower the signal
Method in brief: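 ELISA read-out of Tissue Factor levels on human umbilical vein endothelium collected 24 h after chemical dosing. Gain or loss of signal was fitted relative to DMSO.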

[11] = BSK_3C_uPAR: BioMAP Diversity Plus: 3C Assay for Urokinase-type plasminogen activator receptor (uPAR) Biomarker Activity (AID 2282998); settings: BioMAP 3C HUVEC, uPAR biomarker ELISA; actives raise or lower the signal
Method in brief: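 Primary human umbilical vein endothelial cells, 3C system; surface uPAR measured by ELISA 24 h after dosing. Cytotoxicity via SRB total protein in parallel cultures; bidirectional fit against DMSO.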

[12] = BSK_3C_VCAM1: BioMAP Diversity Plus: 3C Assay for Vascular cell adhesion molecule 1 (VCAM1) Biomarker Activity (AID 2282999); settings: BioMAP 3C HUVEC, VCAM1 ELISA, cytokine-stimulated; actives raise or lower the signal
Method in brief: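 Human umbilical vein endothelial cells (3C system), biomarker read by ELISA 24 h after dosing; bidirectional fit against DMSO baseline. Cytotoxicity tracked by SRB total-protein staining in parallel cultures at biomarker time.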

[13] = BSK_4H_Eotaxin3: BioMAP Diversity Plus: 4H Assay for Eotaxin 3 Biomarker Activity (AID 2283000); settings: primary human endothelial cells (HUVEC); actives raise or lower the signal
Method in brief: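 Chemicals were added to human umbilical vein endothelium cultures, and Eotaxin-3 was quantified by ELISA at 24 h. Values were derived by bidirectional fitting with DMSO serving as negative control and activity baseline.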

[14] = target: human Peroxisome Proliferator-activated Receptor alpha (PPARa), PPARA (gene 5465) (UniProt Q07869); test: ATG_PPARa_TRANS: Attagene TRANS-FACTORIAL HepG2 Assay for human Peroxisome Proliferator-activated Receptor alpha (PPARa) (AID 2283001; active = hit-call score of the fitted dose curve at least 0.9, where 1 is the maximum;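 for AC50: potency for gain of reporter signal over DMSO so agonist or activator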)
Chain of human Peroxisome Proliferator-activated Receptor alpha (PPARa), PPARA (gene 5465) (Q07869 whole entry, looked up, the tested form may be a part): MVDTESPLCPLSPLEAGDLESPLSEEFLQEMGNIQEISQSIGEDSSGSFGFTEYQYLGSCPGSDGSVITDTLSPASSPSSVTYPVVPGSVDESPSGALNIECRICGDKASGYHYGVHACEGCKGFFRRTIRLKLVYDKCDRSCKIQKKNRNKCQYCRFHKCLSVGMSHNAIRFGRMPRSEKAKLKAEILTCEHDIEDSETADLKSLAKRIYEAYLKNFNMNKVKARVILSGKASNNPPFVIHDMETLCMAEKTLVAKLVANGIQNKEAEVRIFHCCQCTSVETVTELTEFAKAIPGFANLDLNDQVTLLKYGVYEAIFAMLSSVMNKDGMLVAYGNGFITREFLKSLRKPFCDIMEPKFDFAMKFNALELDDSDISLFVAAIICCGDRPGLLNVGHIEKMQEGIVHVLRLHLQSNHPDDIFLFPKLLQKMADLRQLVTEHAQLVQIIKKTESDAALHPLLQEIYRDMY
Method in brief: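 HepG2 cells transiently transfected with multiplexed GAL4-UAS reporters driven by exogenous chimeric NR-Gal4 proteins; reporter mRNA measured after 24 h dosing. Read-out by RT-PCR, 6-FAM labelling, HpaI digestion and capillary electrophoresis; gain of signal versus DMSO.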

[15] = target: Transcriptional activator Myb (Homo sapiens) (UniProt P10242); test: ATG_Myb_CIS: Attagene CIS-FACTORIAL HepG2 Assay for human Myeloblastosis (Myb) Proto-Oncogene Transcription Factor (AID 2282986); settings: HepG2 Attagene CIS-FACTORIAL Myb reporter transcription; actives raise or lower the signal
Chain of Transcriptional activator Myb (Homo sapiens) (P10242 whole entry, looked up): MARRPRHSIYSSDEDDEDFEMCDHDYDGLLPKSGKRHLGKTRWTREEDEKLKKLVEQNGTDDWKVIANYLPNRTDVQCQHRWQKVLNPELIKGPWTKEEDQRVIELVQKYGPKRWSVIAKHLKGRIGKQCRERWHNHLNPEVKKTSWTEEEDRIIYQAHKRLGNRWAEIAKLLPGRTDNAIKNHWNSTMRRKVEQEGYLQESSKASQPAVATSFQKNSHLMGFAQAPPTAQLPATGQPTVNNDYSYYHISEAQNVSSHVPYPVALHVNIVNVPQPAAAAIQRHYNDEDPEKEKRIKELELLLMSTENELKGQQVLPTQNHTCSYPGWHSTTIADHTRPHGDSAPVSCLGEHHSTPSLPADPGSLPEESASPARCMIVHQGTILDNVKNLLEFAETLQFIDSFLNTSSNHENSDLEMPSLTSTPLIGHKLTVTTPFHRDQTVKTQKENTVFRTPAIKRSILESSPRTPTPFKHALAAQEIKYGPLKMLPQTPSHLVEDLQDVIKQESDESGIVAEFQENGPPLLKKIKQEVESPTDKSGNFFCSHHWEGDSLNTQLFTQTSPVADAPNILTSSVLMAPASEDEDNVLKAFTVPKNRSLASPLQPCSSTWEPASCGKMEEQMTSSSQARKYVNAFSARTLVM
Method in brief: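 Transiently transfected HepG2 cells carrying a multiplexed cis-promoter reporter set report endogenous Myb activity after 24 h compound exposure. Reporter mRNA is read by RT-PCR with capillary electrophoresis of fluorescent products, fitted bidirectionally against DMSO.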

[16] = target: Oxysterols receptor LXR-beta (Homo sapiens) (UniProt P55055); test: ATG_LXRb_TRANS: Attagene TRANS-FACTORIAL HepG2 Assay for human Liver X Receptor beta (LXRb) (AID 2282981; active = hit-call score of the fitted dose curve at least 0.9, where 1 is the maximum); settings: HepG2 Attagene TRANS GAL4-LXRb reporter, mRNA
Chain of Oxysterols receptor LXR-beta (Homo sapiens) (P55055 whole entry, looked up, the tested form may be a part): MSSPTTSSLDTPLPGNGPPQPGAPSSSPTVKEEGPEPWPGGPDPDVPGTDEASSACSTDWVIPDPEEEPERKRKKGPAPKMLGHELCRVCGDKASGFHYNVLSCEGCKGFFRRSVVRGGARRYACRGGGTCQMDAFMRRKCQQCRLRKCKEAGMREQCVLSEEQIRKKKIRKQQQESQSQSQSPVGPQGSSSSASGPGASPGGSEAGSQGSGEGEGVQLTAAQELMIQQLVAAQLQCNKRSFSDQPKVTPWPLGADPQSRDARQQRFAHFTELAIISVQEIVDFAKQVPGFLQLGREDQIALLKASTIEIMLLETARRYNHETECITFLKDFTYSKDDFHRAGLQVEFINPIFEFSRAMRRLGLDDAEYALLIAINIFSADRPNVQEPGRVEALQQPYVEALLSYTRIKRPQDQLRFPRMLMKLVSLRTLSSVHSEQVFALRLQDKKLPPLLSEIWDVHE
Method in brief: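 HepG2 cells transiently transfected with GAL4-UAS reporter units for chimeric NR-Gal4 proteins, dosed for 24 h. Reporter transcripts measured by RT-PCR and capillary electrophoresis; gain-of-signal fitting relative to DMSO.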

[17] = target: Nuclear receptor subfamily 4 group A member 2 (Homo sapiens) (UniProt P43354); test: ATG_NURR1_TRANS: Attagene TRANS-FACTORIAL HepG2 Assay for human Nuclear Receptor Related Protein 1 (NURR1) (AID 2282985; active = hit-call score of the fitted dose curve at least 0.9, where 1 is the maximum); settings: HepG2 Attagene TRANS reporter, mRNA readout
Chain of Nuclear receptor subfamily 4 group A member 2 (Homo sapiens) (P43354 whole entry, looked up, the tested form may be a part): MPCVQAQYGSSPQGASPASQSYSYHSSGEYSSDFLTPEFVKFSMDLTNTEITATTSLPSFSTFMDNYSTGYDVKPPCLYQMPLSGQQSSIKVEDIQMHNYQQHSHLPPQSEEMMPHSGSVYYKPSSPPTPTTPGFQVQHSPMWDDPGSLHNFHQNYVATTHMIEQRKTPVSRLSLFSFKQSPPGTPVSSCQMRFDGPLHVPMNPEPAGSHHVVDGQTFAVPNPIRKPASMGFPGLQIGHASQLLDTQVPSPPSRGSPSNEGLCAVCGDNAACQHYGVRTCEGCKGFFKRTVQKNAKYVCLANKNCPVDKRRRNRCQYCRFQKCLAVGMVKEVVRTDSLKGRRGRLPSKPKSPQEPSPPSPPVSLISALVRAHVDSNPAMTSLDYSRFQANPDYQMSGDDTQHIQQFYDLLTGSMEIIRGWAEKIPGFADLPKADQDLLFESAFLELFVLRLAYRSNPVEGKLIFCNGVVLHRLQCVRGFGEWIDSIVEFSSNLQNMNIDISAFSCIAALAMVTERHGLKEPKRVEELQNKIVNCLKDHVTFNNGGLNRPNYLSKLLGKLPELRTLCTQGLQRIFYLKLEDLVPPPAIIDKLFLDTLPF
Method in brief: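 HepG2 cells transiently transfected with NURR1-Gal4 chimera and GAL4-UAS reporter units; after 24 hr compound exposure, reporter mRNA quantified by RT-PCR and capillary electrophoresis; gain of signal fitted against DMSO.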

[18] = target: human Peroxisome Proliferator-activated Receptor delta (PPARd), PPARD (gene 5467) (UniProt Q03181); test: ATG_PPARd_TRANS: Attagene TRANS-FACTORIAL HepG2 Assay for human Peroxisome Proliferator-activated Receptor delta (PPARd) (AID 2283002; active = hit-call score of the fitted dose curve at least 0.9, where 1 is the maximum)
Chain of human Peroxisome Proliferator-activated Receptor delta (PPARd), PPARD (gene 5467) (Q03181 whole entry, looked up, the tested form may be a part): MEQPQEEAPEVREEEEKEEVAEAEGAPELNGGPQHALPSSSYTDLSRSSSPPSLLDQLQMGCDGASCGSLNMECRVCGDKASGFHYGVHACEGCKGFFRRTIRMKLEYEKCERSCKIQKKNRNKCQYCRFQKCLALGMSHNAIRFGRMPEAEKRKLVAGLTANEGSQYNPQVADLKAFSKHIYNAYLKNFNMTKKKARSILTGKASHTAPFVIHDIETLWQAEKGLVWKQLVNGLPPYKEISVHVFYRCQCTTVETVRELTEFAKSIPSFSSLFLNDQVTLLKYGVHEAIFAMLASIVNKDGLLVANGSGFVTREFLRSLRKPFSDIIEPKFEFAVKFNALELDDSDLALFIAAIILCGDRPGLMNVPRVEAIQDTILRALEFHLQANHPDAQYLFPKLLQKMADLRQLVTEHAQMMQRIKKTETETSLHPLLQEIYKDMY
Method in brief: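 Fluorescence from capillary electrophoresis of labelled RT-PCR reporter fragments gives the signal; DMSO sets baseline. Cells: HepG2 transiently carrying GAL4-UAS reporter units plus chimeric nuclear receptor-Gal4 proteins, exposed to chemicals for 24 h.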

Measured: AC50

CC(C)=CCCC(C)CCO (stereo not drawn)
inactive: [1] | [2] | [3] | [4] | [5] | [6] | [8] | [9] | [10] | [11] | [12] | [13]
active: [7] 134 µM | [14] 65.5 µM

CCOCCO
inactive: [1] | [15] | [3] | [4] | [5] | [6] | [7] | [8] | [9] | [10] | [11] | [12]

CC(=O)OC[C@H]1O[C@@](COC(C)=O)(O[C@H]2O[C@H](COC(C)=O)[C@@H](OC(C)=O)[C@H](OC(C)=O)[C@H]2OC(C)=O)[C@@H](OC(C)=O)[C@@H]1OC(C)=O
inactive: [16] | [2] | [15] | [3] | [4] | [5] | [7] | [8] | [9] | [10] | [11] | [12] | [14]

CNS(=O)(=O)c1cc(C(=O)N2CCC(CCN3C4CCC3CC(n3c(C)nc5ccccc53)C4)(c3cccc(F)c3)CC2)c(Cl)cc1F (stereo not drawn)
active: [6] 5.18 µM | [7] 2.71 µM | [9] 6.99 µM | [11] 16.7 µM | [12] 13.5 µM
inactive: [2] | [17] | [15] | [3] | [4] | [8] | [10] | [18]

Nc1ccc(Nc2ccccc2)cc1
active: [7] 47.1 µM | [8] 32 µM | [10] 0.903 µM | [12] 4.54 µM
inactive: [16] | [17] | [3] | [4] | [5] | [6] | [9] | [11] | [14]

CC(C)CCCCCCOC(=O)c1ccc(C(=O)OCCCCCCC(C)C)c(C(=O)OCCCCCCC(C)C)c1
inactive: [1] | [3] | [4] | [5] | [7] | [8] | [9] | [10] | [11] | [12] | [13]

CC(C)=CCC/C(C)=C/CO
inactive: [1] | [15] | [3] | [4] | [7] | [8] | [9] | [10] | [11] | [12] | [14]

On1ccccc1=S
active: [6] 10.2 µM | [7] 12.2 µM | [10] 18.6 µM | [11] 28.4 µM | [12] 24.7 µM | [13] 16.1 µM
inactive: [2] | [15] | [3] | [4] | [5] | [8] | [9]

C[C@](N)(Cc1ccc(O)c(O)c1)C(=O)O
inactive: [17] | [3] | [4] | [6] | [7] | [8] | [9] | [10] | [11] | [12] | [13] | [18]

CCOCCOCCOCCO
inactive: [16] | [17] | [15] | [3] | [4] | [5] | [6] | [7] | [8] | [9] | [10] | [11] | [12]

CCCCCCCCO
inactive: [15] | [3] | [4] | [5] | [7] | [8] | [9] | [10] | [11] | [12] | [13] | [14]

CC(=O)c1ccc2c(c1)[C@H](NC(=O)c1ccc(F)cc1)[C@@H](O)C(C)(C)O2
inactive: [16] | [2] | [3] | [4] | [7] | [8] | [9] | [10] | [11] | [12] | [13] | [14]

CC(C)(O)c1coc(S(=O)(=O)NC(=O)Nc2c3c(cc4c2CCC4)CCC3)c1
inactive: [16] | [2] | [17] | [3] | [4] | [5] | [6] | [7] | [8] | [9] | [10] | [11] | [12] | [13]
